# From PubChem BioAssay (Tox21)
# Records with an inconclusive call do not appear. The source made the active and inactive calls. Calls follow the shape of the dose curve; as a rule, active = well fitted curve in the direction sought with a large enough effect in the repeat runs; inconclusive = weak or mixed curves; inactive = no such curve, though single readings can be large; an effect the other way counts as inactive or inconclusive.
# Experiment: A CellTox Green Cytotoxicity Assay to monitor cytotoxicity in HepG2 cells - 8 hour (AID 1224890); also: nearly all actives have a fitted effect of over 45% in size; also: potency is read from the fitted curve at half-maximal effect
# Conditions: CellTox Green fluorescence; series mostly up to 76.8 µM; cytotoxicity increase: at the top concentration
# How it was run: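 HepG2 cells, 600/well, preincubated 5 h with CellTox Green dye, then exposed to Tox21 compounds in DMSO at 37 C for up to 40 h. Dead-cell DNA fluorescence read at the indicated time point.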
# % is scaled to controls: 0 for no effect and ±100 for the full control effect.
Structure (SMILES),cytotoxicity increase,Potency
C=CCOc1c(Br)cc(Br)cc1Br,2.82% (inactive),–
O=C1OC(=O)c2ccccc21,6.52% (inactive),–
CC(C)CCCC(C)CC=O (centres undefined),–,21.9 µM (active)
OC[C@@H](O)[C@H](O)[C@@H](O)[C@@H](O)CO,11.4% (inactive),–
O=C(CN1CCN(Cc2ccc3c(c2)OCO3)CC1)N1c2ccccc2Sc2ccccc21,4.08% [at 35.3 µM] (inactive),–
C=CCOC(=O)c1ccc(C(=O)OCC=C)c(C(=O)OCC=C)c1,2.03% (inactive),–
CCOC(=O)C(=O)c1csc(NC=O)n1,-12.5% [at 35.3 µM] (inactive),–
Nc1ccc(C(=O)OCC(O)CO)cc1 (centres undefined),-2.48% [at 35.3 µM] (inactive),–
CC(CC(=O)O)CC(C)(C)C (centres undefined),-3.25% (inactive),–
CC(C)C(=O)c1ccccc1,-1.92% (inactive),–
CC(C)C(=O)Nc1cccc(C(F)(F)F)c1,-2.49% [at 35.3 µM] (inactive),–
NC(=O)NNC(N)=O,-15% (inactive),–
O=C(O)c1c(Cl)ccc(Cl)c1Cl,2.68% (inactive),–
CCCCCC(=O)OCC,0.557% (inactive),–
CCC1COC(=O)O1 (centres undefined),-14.2% (inactive),–
Cc1ccc(C(=O)C(=O)O)cc1C,-14.9% [at 35.3 µM] (inactive),–
CC(=O)/C=C/c1ccco1,1.91% (inactive),–
CC(C)(c1ccc(Oc2ccc3c(c2)C(=O)OC3=O)cc1)c1ccc(Oc2ccc3c(c2)C(=O)OC3=O)cc1,-3.61% (inactive),–
O=S(=O)(O)CCO,-5.9% (inactive),–

Structure (SMILES),cytotoxicity increase,Potency
CCCCCCCCCCCCC1CO1 (centres undefined),-0.208% (inactive),–
CCCCCCCCCCCCOC(C)=O,0.29% (inactive),–
CO[Si](CCCS)(OC)OC,2.07% (inactive),–
Cc1cccc(C(=O)O)c1[N+](=O)[O-],0.0186% (inactive),–
CC(C)(C)NCCO,3.22% (inactive),–
CC(=O)OC(C)c1ccccc1 (centres undefined),-9.44% (inactive),–
O=C(O)c1ccccc1C(=O)Nc1ccc(S(=O)(=O)Nc2nccs2)cc1,-3.86% [at 35.3 µM] (inactive),–
CC1=CC[C@H](CC=O)C1(C)C,-6.04% (inactive),–
CN(C)CCOCCN(C)CCO,-2.25% (inactive),–
C=C[Si](C)(C)O[Si](C)(C)C=C,-8.91% (inactive),–
CCCCOC(=O)[C@@H](C)Oc1ccc(Oc2ccc(C(F)(F)F)cn2)cc1,8.41% (inactive),–
CC(C)SCc1ccco1,-3.96% [at 35.3 µM] (inactive),–
CCCCCCCCC(=O)OCC,4.15% (inactive),–
CCN1CN(CC)CN(CC)C1,3.5% (inactive),–
CCCOC(=O)CCCCC(=O)OCCC,-6.57% (inactive),–
CCCCOC(=O)C(C)OC(=O)CCC (centres undefined),-5.18% (inactive),–
CCCO,0.376% (inactive),–
Cc1cc(O)c2c(c1)C(=O)c1cccc(O)c1C2=O,2.41% [at 35.3 µM] (inactive),–
CC(C)CCCCCCOC(=O)C1CCCCC1C(=O)OCCCCCCC(C)C (centres undefined),-10.5% (inactive),–

# Experiment: qHTS assay to identify small molecule antagonists of the estrogen receptor alpha (ER-alpha) signaling pathway using the BG1 cell line in the presence of 0.1 nM 17-beta-estradiol - cell viability counter screen (AID 1259241); also: nearly all actives have a fitted effect of over 40% in size
# Conditions: VM7Luc4E2 (BG1) viability, CellTiter-Fluor protease, 22 h, 0.1 nM estradiol agonist added; series mostly up to 92.4 µM; activity change, negative = cytotoxicity: at the top concentration
# How it was run: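 VM7Luc4E2, 4,000 cells/well, phenol red-free medium + 10% charcoal-stripped FBS; 24 hr plating; cpd + 0.1 nM E2 final, 22 hr 37C/5% CO2; CellTiter-Fluor 30 min, fluorescence.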
row,Structure (SMILES),"activity change, negative = cytotoxicity"
1,C=CCOc1c(Br)cc(Br)cc1Br,1.29% (inactive)
2,O=C1OC(=O)c2ccccc21,10.5% (inactive)
3,CC(C)CCCC(C)CC=O (centres undefined),4% (inactive)
4,OC[C@@H](O)[C@H](O)[C@@H](O)[C@@H](O)CO,3.88% (inactive)
5,O=C(CN1CCN(Cc2ccc3c(c2)OCO3)CC1)N1c2ccccc2Sc2ccccc21,0.551% [at 42.5 µM] (inactive)
6,C=CCOC(=O)c1ccc(C(=O)OCC=C)c(C(=O)OCC=C)c1,0.497% (inactive)
7,CCOC(=O)C(=O)c1csc(NC=O)n1,-0.9% [at 42.5 µM] (inactive)
8,Nc1ccc(C(=O)OCC(O)CO)cc1 (centres undefined),6.03% [at 42.5 µM] (inactive)
9,CC(CC(=O)O)CC(C)(C)C (centres undefined),2.57% (inactive)
10,CC(C)C(=O)c1ccccc1,4.57% (inactive)
11,CC(C)C(=O)Nc1cccc(C(F)(F)F)c1,3.6% [at 42.5 µM] (inactive)
12,NC(=O)NNC(N)=O,7.69% (inactive)
13,O=C(O)c1c(Cl)ccc(Cl)c1Cl,4.31% (inactive)
14,CCCCCC(=O)OCC,-2.13% (inactive)
15,CCC1COC(=O)O1 (centres undefined),-2.24% (inactive)
16,Cc1ccc(C(=O)C(=O)O)cc1C,-0.776% [at 42.5 µM] (inactive)
17,CC(=O)/C=C/c1ccco1,7.57% (inactive)
18,CC(C)(c1ccc(Oc2ccc3c(c2)C(=O)OC3=O)cc1)c1ccc(Oc2ccc3c(c2)C(=O)OC3=O)cc1,5.87% (inactive)
19,O=S(=O)(O)CCO,15.4% (inactive)

row,Structure (SMILES),"activity change, negative = cytotoxicity"
1,CCCCCCCCCCCCC1CO1 (centres undefined),7.3% (inactive)
2,CCCCCCCCCCCCOC(C)=O,-2.76% (inactive)
3,CO[Si](CCCS)(OC)OC,2.33% (inactive)
4,Cc1cccc(C(=O)O)c1[N+](=O)[O-],15.1% (inactive)
5,CC(C)(C)NCCO,6.44% (inactive)
6,CC(=O)OC(C)c1ccccc1 (centres undefined),5.05% (inactive)
7,O=C(O)c1ccccc1C(=O)Nc1ccc(S(=O)(=O)Nc2nccs2)cc1,-0.884% [at 42.5 µM] (inactive)
8,CC1=CC[C@H](CC=O)C1(C)C,0.127% (inactive)
9,CN(C)CCOCCN(C)CCO,4.45% (inactive)
10,C=C[Si](C)(C)O[Si](C)(C)C=C,-1.09% (inactive)
11,CCCCOC(=O)[C@@H](C)Oc1ccc(Oc2ccc(C(F)(F)F)cn2)cc1,4.54% (inactive)
12,CC(C)SCc1ccco1,0.514% [at 42.5 µM] (inactive)
13,CCCCCCCCC(=O)OCC,-2.76% (inactive)
14,CCN1CN(CC)CN(CC)C1,-2.49% (inactive)
15,CCCOC(=O)CCCCC(=O)OCCC,3.7% (inactive)
16,CCCCOC(=O)C(C)OC(=O)CCC (centres undefined),0.0648% (inactive)
17,CCCO,-2.18% (inactive)
18,Cc1cc(O)c2c(c1)C(=O)c1cccc(O)c1C2=O,-3.13% [at 42.5 µM] (inactive)
19,CC(C)CCCCCCOC(=O)C1CCCCC1C(=O)OCCCCCCC(C)C (centres undefined),1.4% (inactive)

# Experiment: qHTS assay to identify small molecule antagonists of the androgen receptor (AR) signaling pathway using the MDA cell line in the presence of 0.5 nM R1881 - cell viability counter screen (AID 1259242); also: nearly all actives have a fitted effect of over 45% in size
# Conditions: MDA-kb2 viability, CellTiter-Fluor protease fluorescence, 16 h; series mostly up to 92.4 µM; viability change, negative = cytotoxic: at the top concentration
# How it was run: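 MDA-kb2 cells (MMTV-luciferase, AR/GR responsive) were treated with compounds plus 0.5 nM R1881 (final) for 16 hr at 37C, 0% CO2. Viability was then read in the same wells as live-cell protease fluorescence (CellTiter-Fluor, 30 min).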
row,Structure (SMILES),"viability change, negative = cytotoxic"
1,C=CCOc1c(Br)cc(Br)cc1Br,-0.522% (inactive)
2,O=C1OC(=O)c2ccccc21,2.33% (inactive)
3,CC(C)CCCC(C)CC=O (centres undefined),4.71% (inactive)
4,OC[C@@H](O)[C@H](O)[C@@H](O)[C@@H](O)CO,1.96% (inactive)
5,O=C(CN1CCN(Cc2ccc3c(c2)OCO3)CC1)N1c2ccccc2Sc2ccccc21,1.22% [at 42.5 µM] (inactive)
6,C=CCOC(=O)c1ccc(C(=O)OCC=C)c(C(=O)OCC=C)c1,6.96% (inactive)
7,CCOC(=O)C(=O)c1csc(NC=O)n1,0.35% [at 42.5 µM] (inactive)
8,Nc1ccc(C(=O)OCC(O)CO)cc1 (centres undefined),1.08% [at 42.5 µM] (inactive)
9,CC(CC(=O)O)CC(C)(C)C (centres undefined),-0.665% (inactive)
10,CC(C)C(=O)c1ccccc1,4.75% (inactive)
11,CC(C)C(=O)Nc1cccc(C(F)(F)F)c1,0.245% [at 42.5 µM] (inactive)
12,NC(=O)NNC(N)=O,1.06% (inactive)
13,O=C(O)c1c(Cl)ccc(Cl)c1Cl,0.309% (inactive)
14,CCCCCC(=O)OCC,-4.04% (inactive)
15,CCC1COC(=O)O1 (centres undefined),1.27% (inactive)
16,Cc1ccc(C(=O)C(=O)O)cc1C,1.12% [at 42.5 µM] (inactive)
17,CC(=O)/C=C/c1ccco1,1.76% (inactive)
18,CC(C)(c1ccc(Oc2ccc3c(c2)C(=O)OC3=O)cc1)c1ccc(Oc2ccc3c(c2)C(=O)OC3=O)cc1,3.62% (inactive)
19,O=S(=O)(O)CCO,0.946% (inactive)

row,Structure (SMILES),"viability change, negative = cytotoxic"
1,CCCCCCCCCCCCC1CO1 (centres undefined),1.77% (inactive)
2,CCCCCCCCCCCCOC(C)=O,0.842% (inactive)
3,CO[Si](CCCS)(OC)OC,0.718% (inactive)
4,Cc1cccc(C(=O)O)c1[N+](=O)[O-],0.657% (inactive)
5,CC(C)(C)NCCO,-2.29% (inactive)
6,CC(=O)OC(C)c1ccccc1 (centres undefined),2.52% (inactive)
7,O=C(O)c1ccccc1C(=O)Nc1ccc(S(=O)(=O)Nc2nccs2)cc1,2.42% [at 42.5 µM] (inactive)
8,CC1=CC[C@H](CC=O)C1(C)C,2.29% (inactive)
9,CN(C)CCOCCN(C)CCO,-7.87% (inactive)
10,C=C[Si](C)(C)O[Si](C)(C)C=C,1.19% (inactive)
11,CCCCOC(=O)[C@@H](C)Oc1ccc(Oc2ccc(C(F)(F)F)cn2)cc1,7.92% (inactive)
12,CC(C)SCc1ccco1,4.99% [at 42.5 µM] (inactive)
13,CCCCCCCCC(=O)OCC,-0.824% (inactive)
14,CCN1CN(CC)CN(CC)C1,5.2% (inactive)
15,CCCOC(=O)CCCCC(=O)OCCC,-0.346% (inactive)
16,CCCCOC(=O)C(C)OC(=O)CCC (centres undefined),0.696% (inactive)
17,CCCO,2.85% (inactive)
18,Cc1cc(O)c2c(c1)C(=O)c1cccc(O)c1C2=O,-15.6% [at 42.5 µM] (inactive)
19,CC(C)CCCCCCOC(=O)C1CCCCC1C(=O)OCCCCCCC(C)C (centres undefined),1.77% (inactive)
